In PubChem BioAssay (EPA / NIEHS):
The source made the active and inactive calls. How the source made its calls: active means hit-call score of the fitted dose curve at least 0.9, where 1 is the maximum; inactive means score below 0.9.

What was measured:
[1] = APR_HepG2_P-H2AX_72hr: Apredica 72-hour HepG2 Assay for H2AX Phosphorylation (AID 2282916); conditions: imaging, actives raise or lower the signal;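 further: phospho-histone H2A.x immunostain intensity per cell marking DNA damage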
How it was run: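 Following 72 hr treatment with 0.39–200 uM compound, HepG2 cells were formaldehyde-fixed, permeabilized and stained for phospho-H2A.x; signal was measured by high-content imaging and fitted bidirectionally against DMSO controls.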

[2] = APR_HepG2_MitoMembPot_72hr: Apredica 72-hour HepG2 Assay for Mitochondrial Membrane Potential (AID 2282917); conditions: imaging, actives raise or lower the signal
How it was run: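 Membrane potential read by MitoTracker Red CMXRos (250 nM, 30 min, pre-fixation) fluorescence imaging of HepG2 after 72 hr exposure. Ten concentrations, 0.39–200 uM, duplicate wells, 0.5% DMSO; fitted in both directions against DMSO baseline.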

[3] = APR_HepG2_MitoticArrest_72hr: Apredica 72-hour HepG2 Assay for Mitotic Arrest (AID 2282918); conditions: high-content imaging, actives raise or lower the signal
How it was run: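 HepG2 cells treated 72 h at 0.39–200 uM, 0.5% DMSO final; formaldehyde-fixed, stained with Hoechst 33342 and phospho-histone H3 antibody, imaged by high-content fluorescence; bidirectional fit versus DMSO.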

[4] = APR_HepG2_MicrotubuleCSK_72hr: Apredica 72-hour HepG2 Assay for Microtubule CSK Stabilty (AID 2282919); conditions: HepG2 microtubule cytoskeleton, high-content imaging, actives raise or lower the signal
How it was run: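 Read-out is tubulin fluorescence intensity from high-content imaging of HepG2 cells, with nuclei identified by Hoechst 33342. Treatment lasts 72 h at 0.39–200 uM, and curves are fitted bidirectionally against the DMSO negative control.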

[5] = APR_HepG2_P-H2AX_24hr: Apredica 24-hour HepG2 Assay for H2AX Phosphorylation (AID 2282920); conditions: high-content imaging, actives raise or lower the signal
How it was run: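 HepG2 cells dosed 24 h at 0.39–200 uM (10 points, duplicate, 0.5% DMSO final). Formaldehyde-fixed and permeabilized, then immunostained for phospho-H2A.x with Hoechst. Fluorescence quantified by high-content imaging, fitted bidirectionally versus DMSO.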

[6] = APR_HepG2_StressKinase_72hr: Apredica 72-hour HepG2 Assay for Stress Kinase (AID 2282921); conditions: HepG2 stress kinase (phospho-c-Jun) imaging, actives raise or lower the signal
How it was run: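 Fluorescence intensity of Cy3-tagged anti-phospho-c-Jun antibody, quantified per cell from Hoechst-defined nuclei across six images per well, served as the read-out following 72 h exposure (0.39–200 uM, 0.5% v/v DMSO).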

[7] = APR_HepG2_StressKinase_24hr: Apredica 24-hour HepG2 Assay for Stress Kinase (AID 2282922); conditions: HepG2 stress kinase (phospho-c-Jun) imaging, actives raise or lower the signal
How it was run: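 HepG2, 24 hr dosing, 0.39–200 uM in duplicate, 0.5% DMSO; formaldehyde fix (3.7%), 0.5% Triton X-100; anti-phospho-c-Jun + Cy3 secondary, Hoechst counterstain; ArrayScan imaging; bidirectional curve fit vs DMSO baseline.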

[8] = APR_HepG2_p53Act_72hr: Apredica 72-hour HepG2 Assay for p53 Activation (AID 2282923); conditions: high-content imaging, actives raise or lower the signal;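 further: average cellular p53 protein immunofluorescence intensity in HepG2 cells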
How it was run: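 HepG2 monolayers receive test compounds in duplicate at ten concentrations (0.39 through 200 uM) for 72 hr. They are then formaldehyde-fixed, antibody-labelled for p53, Hoechst-stained and imaged, with activity fitted bidirectionally versus DMSO.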

[9] = APR_HepG2_MitoMass_72hr: Apredica 72-hour HepG2 Assay for Mitochondrial Mass (AID 2282924); conditions: high-content imaging, actives raise or lower the signal;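 further: MitoTracker Red CMXRos stain intensity per cell imaged as mitochondrial mass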
How it was run: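 HepG2, 72 hr cmpd, 10 conc 0.39–200 uM in dup, DMSO 0.5% v/v. MitoTracker Red CMXRos 250 nM 30 min pre-fix; formaldehyde 3.7% fix 30 min RT. HCS imaging, gain/loss fit vs DMSO.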

[10] = APR_HepG2_NuclearSize_72hr: Apredica 72-hour HepG2 Assay for Nuclear Size (AID 2282925); conditions: high-content imaging, actives raise or lower the signal
How it was run: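 HepG2; cpd 0.39–200 uM, 10 conc, duplicate; 72 h; DMSO 0.5% v/v; fix 3.7% formaldehyde 30 min RT; Triton permeabilization; Hoechst 2 ug/mL; HCS imaging 20x; nuclear diameter; gain/loss fit vs DMSO.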

[11] = ATG_CRE_CIS: Attagene CIS-FACTORIAL HepG2 Assay for human cAMP Responsive Element (CRE) binding protein 3 (AID 2282926); conditions: HepG2 CRE cis-reporter, Attagene multiplexed mRNA; actives raise or lower the signal
How it was run: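 HepG2 cells transiently transfected with cis-element-driven multiple reporter transcription units; CRE reporter mRNA measured 24 h after dosing by RT-PCR, 6-FAM labelling, HpaI digestion and capillary electrophoresis. Bidirectional fit versus DMSO baseline.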

[12] = target: CCAAT/enhancer-binding protein beta (Homo sapiens) (UniProt P17676); assay: ATG_C_EBP_CIS: Attagene CIS-FACTORIAL HepG2 Assay for human CCAAT/Enhancer Binding Protein (C/EBP) beta (AID 2282927); conditions: HepG2 Attagene cis-factorial transcription factor reporter; actives raise or lower the signal
How it was run: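 Changes in reporter mRNA, rather than exogenous chimeric receptor activity, reflect native C/EBP signalling in transfected HepG2 cells dosed for 24 h; transcripts are detected by RT-PCR and capillary electrophoresis.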

[13] = ATG_CMV_CIS: Attagene CIS-FACTORIAL HepG2 Assay for human CMV (Internal Marker) (AID 2282928); conditions: HepG2 CMV promoter reporter, transcription factor profiling; actives raise or lower the signal;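 further: endpoint acts as a background internal control marker rather than a target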
How it was run: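 HepG2 cells transiently transfected with multiple cis-regulated reporter units; 24 h compound exposure. Reporter mRNA quantified by RT-PCR, 6-FAM primer-extension labeling, HpaI digestion and capillary electrophoresis; bidirectional fitting against DMSO baseline.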

[14] = ATG_DR4_LXR_CIS: Attagene CIS-FACTORIAL HepG2 Assay for human Liver X Receptor (LXR), DR4 submotif (AID 2282929); conditions: HepG2 Attagene DR4 cis-reporter, mRNA transcription; actives raise or lower the signal
How it was run: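 HepG2 cells were transiently transfected with multiple cis-regulated reporter units and dosed for 24 hours. The DR4 reporter mRNA was quantified by RT-PCR, 6-FAM labelling and capillary electrophoresis. Bidirectional fits used DMSO as baseline.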

[15] = target: Aryl hydrocarbon receptor (Homo sapiens) (UniProt P35869); assay: ATG_Ahr_CIS: Attagene CIS-FACTORIAL HepG2 Assay for human Aryl Hydrocarbon Receptor (Ahr) (AID 2282930); conditions: HepG2 AhR cis-factorial reporter transcription; actives raise or lower the signal
How it was run: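 HepG2, transient MRTU (cis) transfection, 24 h exposure. RNA → cDNA → PCR → 6-FAM primer extension → HpaI 2 h 37 C → CE. Fit: bidirectional, DMSO baseline.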

[16] = ATG_AP_1_CIS: Attagene CIS-FACTORIAL HepG2 Assay for human Activator Protein 1 (AP-1) (AID 2282931); conditions: HepG2 Attagene cis-factorial AP-1 reporter mRNA; actives raise or lower the signal
How it was run: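 HepG2 cells transiently transfected with cis-element-driven reporter transcription units, dosed for 24 hours. Reporter mRNA measured by RT-PCR, 6-FAM labelling, HpaI digestion and capillary electrophoresis. Bidirectional fitting against DMSO baseline.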

[17] = ATG_AP_2_CIS: Attagene CIS-FACTORIAL HepG2 Assay for human Activator Protein 2 (AP-2) (AID 2282932); conditions: HepG2 AP-2 cis-reporter, Attagene transcription factor profiling; actives raise or lower the signal
How it was run: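 Step one: transient transfection of HepG2 with reporter transcription units. Step two: 24 h chemical exposure. Step three: RNA extraction, RT-PCR, labelled fragment analysis by capillary electrophoresis; DMSO serves as baseline.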

[18] = ATG_BRE_CIS: Attagene CIS-FACTORIAL HepG2 Assay for human Bone Morphogenetic Protein (BMP) Response Element (BRE) (AID 2282933); conditions: HepG2 BMP response element reporter, Attagene transcription factor profiling; actives raise or lower the signal
How it was run: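 After a 24 h chemical treatment, transiently transfected HepG2 cells were lysed for RNA; reporter transcripts were quantified by fluorescent RT-PCR and capillary electrophoresis, normalised to DMSO.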

[19] = target: Retinoic acid receptor alpha (Homo sapiens) (UniProt P10276); assay: ATG_DR5_RAR_CIS: Attagene CIS-FACTORIAL HepG2 Assay for human Retinoic Acid Receptor Alpha (RARE), DR5 submotif (AID 2282934); conditions: HepG2 Attagene cis-factorial RARE DR5 reporter, mRNA; actives raise or lower the signal
How it was run: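 HepG2, transient cis-reporter transfection, 24 h exposure. mRNA readout: RT-PCR, FAM label, HpaI cut, capillary electrophoresis. DMSO baseline, gain/loss fitting.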

[20] = target: Transcription factor E2F1 (Homo sapiens) (UniProt Q01094); assay: ATG_E2F_CIS: Attagene CIS-FACTORIAL HepG2 Assay for human E2F Transcription Factor 1 (AID 2282935); conditions: HepG2 Attagene cis-reporter, E2F reporter RNA transcripts; actives raise or lower the signal
How it was run: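 Total RNA from 24 h-treated, reporter-transfected HepG2 cells undergoes DNase I treatment, oligo(dT) reverse transcription, PCR and 6-FAM primer extension before capillary electrophoresis.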

Measured: AC50

Sequence of CCAAT/enhancer-binding protein beta (Homo sapiens) (P17676 whole entry, looked up): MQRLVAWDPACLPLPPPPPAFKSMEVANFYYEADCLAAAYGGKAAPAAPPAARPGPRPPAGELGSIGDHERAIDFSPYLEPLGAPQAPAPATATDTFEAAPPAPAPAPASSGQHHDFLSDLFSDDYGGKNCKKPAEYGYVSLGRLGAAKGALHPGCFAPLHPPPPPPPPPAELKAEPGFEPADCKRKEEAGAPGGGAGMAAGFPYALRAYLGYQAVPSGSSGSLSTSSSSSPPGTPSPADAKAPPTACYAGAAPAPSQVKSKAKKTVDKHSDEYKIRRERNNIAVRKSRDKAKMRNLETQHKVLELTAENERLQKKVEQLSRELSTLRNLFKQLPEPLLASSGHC
Sequence of Aryl hydrocarbon receptor (Homo sapiens) (P35869 whole entry, looked up): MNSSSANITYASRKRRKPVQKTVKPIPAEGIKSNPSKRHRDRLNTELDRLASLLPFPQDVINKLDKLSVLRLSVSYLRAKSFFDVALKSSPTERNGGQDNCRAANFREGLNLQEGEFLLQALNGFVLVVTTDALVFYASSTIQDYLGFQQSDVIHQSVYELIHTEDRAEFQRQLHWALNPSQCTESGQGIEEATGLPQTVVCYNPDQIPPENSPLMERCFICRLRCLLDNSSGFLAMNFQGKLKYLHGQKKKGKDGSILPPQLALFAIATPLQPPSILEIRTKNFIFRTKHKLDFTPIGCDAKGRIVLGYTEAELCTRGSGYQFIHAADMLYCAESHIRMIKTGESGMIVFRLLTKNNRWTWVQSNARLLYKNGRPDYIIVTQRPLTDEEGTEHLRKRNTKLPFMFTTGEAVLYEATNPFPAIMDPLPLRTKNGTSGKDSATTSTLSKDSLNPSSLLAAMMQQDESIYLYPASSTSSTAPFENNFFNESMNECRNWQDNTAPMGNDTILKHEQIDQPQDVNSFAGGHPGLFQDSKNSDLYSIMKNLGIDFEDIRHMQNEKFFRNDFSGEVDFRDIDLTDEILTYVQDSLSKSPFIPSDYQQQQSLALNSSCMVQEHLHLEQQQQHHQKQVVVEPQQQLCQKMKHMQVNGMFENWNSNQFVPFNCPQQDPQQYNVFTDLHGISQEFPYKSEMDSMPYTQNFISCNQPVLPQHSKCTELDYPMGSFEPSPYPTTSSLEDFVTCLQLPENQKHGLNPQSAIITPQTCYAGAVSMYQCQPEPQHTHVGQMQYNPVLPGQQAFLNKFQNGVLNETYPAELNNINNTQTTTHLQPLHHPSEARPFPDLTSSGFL
Sequence of Retinoic acid receptor alpha (Homo sapiens) (P10276 whole entry, looked up): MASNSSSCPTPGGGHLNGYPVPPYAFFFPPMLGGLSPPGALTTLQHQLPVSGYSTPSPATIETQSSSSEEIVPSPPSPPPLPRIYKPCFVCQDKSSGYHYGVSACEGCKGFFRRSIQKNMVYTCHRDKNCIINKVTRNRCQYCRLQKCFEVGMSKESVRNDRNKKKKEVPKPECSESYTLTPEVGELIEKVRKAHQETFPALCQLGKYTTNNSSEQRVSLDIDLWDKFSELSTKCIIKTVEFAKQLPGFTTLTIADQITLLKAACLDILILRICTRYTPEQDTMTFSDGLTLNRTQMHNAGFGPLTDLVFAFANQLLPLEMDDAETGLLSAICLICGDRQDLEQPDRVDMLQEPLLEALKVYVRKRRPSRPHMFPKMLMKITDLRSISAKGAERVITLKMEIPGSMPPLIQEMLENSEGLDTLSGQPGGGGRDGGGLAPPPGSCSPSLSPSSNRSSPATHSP
Sequence of Transcription factor E2F1 (Homo sapiens) (Q01094 whole entry, looked up): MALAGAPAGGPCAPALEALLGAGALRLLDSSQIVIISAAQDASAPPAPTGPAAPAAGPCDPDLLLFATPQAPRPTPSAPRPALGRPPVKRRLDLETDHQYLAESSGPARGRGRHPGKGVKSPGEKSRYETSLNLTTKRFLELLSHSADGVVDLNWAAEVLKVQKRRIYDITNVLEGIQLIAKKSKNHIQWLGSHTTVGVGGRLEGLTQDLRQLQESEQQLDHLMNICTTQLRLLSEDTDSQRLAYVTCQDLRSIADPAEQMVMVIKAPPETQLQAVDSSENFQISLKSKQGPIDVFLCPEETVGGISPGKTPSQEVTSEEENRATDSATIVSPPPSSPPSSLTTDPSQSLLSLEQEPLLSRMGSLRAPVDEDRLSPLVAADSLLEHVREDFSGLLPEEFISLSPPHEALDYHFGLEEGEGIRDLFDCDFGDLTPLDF

C1N2CN3CN1CN(C2)C3
inactive: all assays above

O=C1CCCCCN1
inactive: all assays above

CN(C)c1ccc(N=NS(=O)(=O)O)cc1
active: [8] 57 µM | [15] 7.46 µM | [16] 43.8 µM
inactive: all other assays above

Fc1ccccc1[C@@H](F)COC1CCC(Nc2ncnc3[nH]ncc23)CC1 (stereo not given in full)
active: [1] 51.3 µM | [3] 60 µM | [4] 81.2 µM | [5] 74.9 µM | [8] 55.6 µM | [11] 25.5 µM | [13] 24.4 µM | [18] 24.6 µM | [20] 25.6 µM
inactive: all other assays above

CC(C)CCCCCCOC(=O)c1ccc(C(=O)OCCCCCCC(C)C)c(C(=O)OCCCCCCC(C)C)c1
inactive: all assays above

CCCCCCCCCCCCc1ccccc1
inactive: all assays above

CCNc1ccccc1
inactive: all assays above
